The results in this text go back to paper PMC7862700, “An all-to-all approach to the identification of sequence-specific readers for epigenetic DNA modifications on cytosine”.

Holding throughout (assay): DAPPL (digital affinity profiling via proximity ligation, sequencing); 10 mM Tris-HCl pH 7.5, 50 mM NaCl, 1 mM DTT, 4% glycerol, room temperature, 30 min; GST-TFs on glutathione beads, 16-mer random dsDNA library, 0.1% formaldehyde crosslink after washing; high values mean tight binding
Assay [1] addresses T1, FEV (Homo sapiens, UniProt Q99581 1-238).
T1 sequence: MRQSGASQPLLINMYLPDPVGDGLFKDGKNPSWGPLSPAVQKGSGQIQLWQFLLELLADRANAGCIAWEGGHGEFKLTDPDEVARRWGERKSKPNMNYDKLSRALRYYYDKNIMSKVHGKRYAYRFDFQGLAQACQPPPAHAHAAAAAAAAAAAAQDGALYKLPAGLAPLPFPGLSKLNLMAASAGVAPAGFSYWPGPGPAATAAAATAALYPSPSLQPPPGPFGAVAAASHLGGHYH
As to conditions: protein: recombinant; tags: N-terminal GST; dsDNA, one strand shown. The essentials:
(§1)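 Sequencing on an Illumina NextSeq500 followed washing, crosslinking with 0.1% formaldehyde, proximity ligation (BsaI/T4 ligase, 1 h, 37 °C) and PCR amplification of pools that had been incubated for 30 min at room temperature with 200 nmole of a random double-stranded 16-mer DNA library in Tris/NaCl/DTT/glycerol buffer. Each pool held DNA-barcoded human transcription factors, expressed in yeast as GST fusions and captured on glutathione beads, plus a tag-only sample. Binding signal is a hexamer's read frequency for a factor divided by its frequency in the tag-only sample.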

For assay [2], the target named is ETV5 (Homo sapiens, UniProt P41161 1-510). The following applies: protein: recombinant; tags: N-terminal GST; dsDNA, one strand shown. The essentials: as §1
Assay [3] concerns the target HSF1 (Homo sapiens, UniProt Q00613 1-529). As to conditions: protein: recombinant; tags: N-terminal GST; chain copies: 3; dsDNA, one strand shown. In short, it runs like this: as §1
In assay [4] the target is T2, SPIC (Homo sapiens, UniProt Q8N5J4 1-248).
T2 sequence: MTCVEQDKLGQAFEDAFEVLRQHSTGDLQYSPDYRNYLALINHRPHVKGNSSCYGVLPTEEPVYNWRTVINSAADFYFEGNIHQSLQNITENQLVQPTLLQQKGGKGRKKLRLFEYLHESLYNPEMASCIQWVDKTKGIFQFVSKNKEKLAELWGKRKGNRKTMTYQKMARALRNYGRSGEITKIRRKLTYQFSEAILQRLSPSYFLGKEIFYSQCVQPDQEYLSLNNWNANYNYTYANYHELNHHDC
As to conditions: protein: recombinant; tags: N-terminal GST; dsDNA, one strand shown. The essentials:
as §1

Assay [5] deals with ELF4 (Homo sapiens, UniProt Q99607 1-663). The following applies: protein: recombinant; tags: N-terminal GST; dsDNA, one strand shown. The essentials:
as §1

For assay [6], the target named is T3, ELK4 (Homo sapiens, UniProt P28324-2 1-405).
T3 sequence: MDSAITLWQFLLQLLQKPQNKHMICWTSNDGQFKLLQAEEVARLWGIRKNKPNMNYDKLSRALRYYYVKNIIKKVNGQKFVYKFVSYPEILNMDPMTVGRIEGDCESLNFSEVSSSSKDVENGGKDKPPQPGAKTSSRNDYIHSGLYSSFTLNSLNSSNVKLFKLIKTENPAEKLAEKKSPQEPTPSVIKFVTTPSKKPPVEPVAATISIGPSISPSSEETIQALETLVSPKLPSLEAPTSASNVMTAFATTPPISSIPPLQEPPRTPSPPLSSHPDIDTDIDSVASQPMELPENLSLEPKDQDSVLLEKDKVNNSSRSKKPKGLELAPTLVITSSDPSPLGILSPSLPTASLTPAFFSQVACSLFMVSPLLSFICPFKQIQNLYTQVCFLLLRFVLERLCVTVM
As to conditions: protein: recombinant; tags: N-terminal GST; dsDNA, one strand shown. The essentials:
as §1

For assay [7], the target named is T4, ETV2 (Homo sapiens, UniProt O00321 1-342).
T4 sequence: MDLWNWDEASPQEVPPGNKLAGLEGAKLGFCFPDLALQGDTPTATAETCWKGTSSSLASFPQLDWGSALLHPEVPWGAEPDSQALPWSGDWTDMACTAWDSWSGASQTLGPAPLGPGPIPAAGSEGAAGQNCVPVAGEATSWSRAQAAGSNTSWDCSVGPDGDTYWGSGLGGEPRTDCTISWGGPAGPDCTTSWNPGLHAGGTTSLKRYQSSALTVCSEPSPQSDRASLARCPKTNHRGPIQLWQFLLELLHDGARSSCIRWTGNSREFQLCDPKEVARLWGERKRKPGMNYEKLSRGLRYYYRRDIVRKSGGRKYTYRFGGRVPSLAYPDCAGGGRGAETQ
As to conditions: protein: recombinant; tags: N-terminal GST; dsDNA, one strand shown. The essentials:
as §1

Assay [8] has as its target T5, ELF3 (Homo sapiens, UniProt P78545 1-371).
T5 sequence: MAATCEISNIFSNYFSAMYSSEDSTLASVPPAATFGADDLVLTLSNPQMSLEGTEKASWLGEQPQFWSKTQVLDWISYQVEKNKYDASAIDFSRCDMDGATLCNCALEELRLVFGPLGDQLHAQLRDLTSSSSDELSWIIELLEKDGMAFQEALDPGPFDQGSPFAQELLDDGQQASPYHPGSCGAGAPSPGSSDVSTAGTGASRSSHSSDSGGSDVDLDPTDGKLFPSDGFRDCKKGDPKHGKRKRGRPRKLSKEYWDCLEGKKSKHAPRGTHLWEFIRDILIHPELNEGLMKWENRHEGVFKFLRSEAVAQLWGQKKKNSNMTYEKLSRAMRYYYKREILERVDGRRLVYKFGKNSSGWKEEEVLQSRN
The following applies: protein: recombinant; tags: N-terminal GST; dsDNA, one strand shown. The essentials:
as §1

Assay [9] has as its target CRX (Homo sapiens, UniProt O43186 1-299). The following applies: protein: recombinant; tags: N-terminal GST; dsDNA, one strand shown. In short, it runs like this:
as §1

Assay [10] addresses ETV1 (Homo sapiens, UniProt P50549 1-477). As to conditions: protein: recombinant; tags: N-terminal GST; dsDNA, one strand shown. In short, it runs like this: as §1
For assay [11], the target named is T6, ERF (Homo sapiens, UniProt P50548 1-548).
T6 sequence: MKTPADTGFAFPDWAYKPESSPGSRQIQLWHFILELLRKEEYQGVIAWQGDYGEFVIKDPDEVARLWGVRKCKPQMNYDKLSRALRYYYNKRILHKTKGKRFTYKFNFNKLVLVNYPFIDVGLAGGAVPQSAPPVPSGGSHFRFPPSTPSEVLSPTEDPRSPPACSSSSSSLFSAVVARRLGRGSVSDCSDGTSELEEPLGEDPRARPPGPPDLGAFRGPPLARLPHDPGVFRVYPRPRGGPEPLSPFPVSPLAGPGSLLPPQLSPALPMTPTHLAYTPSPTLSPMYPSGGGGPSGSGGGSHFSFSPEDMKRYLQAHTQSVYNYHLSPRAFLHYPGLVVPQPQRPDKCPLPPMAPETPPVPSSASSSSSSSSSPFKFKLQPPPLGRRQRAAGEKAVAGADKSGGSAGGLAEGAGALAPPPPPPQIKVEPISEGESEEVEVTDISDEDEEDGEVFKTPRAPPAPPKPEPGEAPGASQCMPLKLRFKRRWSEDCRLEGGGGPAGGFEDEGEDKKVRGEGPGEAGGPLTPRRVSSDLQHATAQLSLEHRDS
The following applies: protein: recombinant; tags: N-terminal GST; dsDNA, one strand shown. The essentials: as §1

For assay [12], the target named is T7, ETV3L (Homo sapiens, UniProt Q6ZN32 1-361).
T7 sequence: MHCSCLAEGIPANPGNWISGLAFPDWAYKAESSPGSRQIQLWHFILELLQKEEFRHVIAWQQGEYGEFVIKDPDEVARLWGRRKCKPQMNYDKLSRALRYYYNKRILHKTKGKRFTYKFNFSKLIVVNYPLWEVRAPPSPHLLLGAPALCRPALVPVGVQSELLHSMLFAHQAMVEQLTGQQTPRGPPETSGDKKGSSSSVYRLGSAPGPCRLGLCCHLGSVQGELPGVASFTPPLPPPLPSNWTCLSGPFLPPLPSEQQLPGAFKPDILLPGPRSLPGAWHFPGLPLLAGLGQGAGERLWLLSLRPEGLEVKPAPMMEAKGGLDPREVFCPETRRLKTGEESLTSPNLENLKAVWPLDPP
As to conditions: protein: recombinant; tags: N-terminal GST; dsDNA, one strand shown. In short, it runs like this:
as §1

Assay [13] concerns the target T8, ETS2 (Homo sapiens, UniProt P15036 1-469).
T8 sequence: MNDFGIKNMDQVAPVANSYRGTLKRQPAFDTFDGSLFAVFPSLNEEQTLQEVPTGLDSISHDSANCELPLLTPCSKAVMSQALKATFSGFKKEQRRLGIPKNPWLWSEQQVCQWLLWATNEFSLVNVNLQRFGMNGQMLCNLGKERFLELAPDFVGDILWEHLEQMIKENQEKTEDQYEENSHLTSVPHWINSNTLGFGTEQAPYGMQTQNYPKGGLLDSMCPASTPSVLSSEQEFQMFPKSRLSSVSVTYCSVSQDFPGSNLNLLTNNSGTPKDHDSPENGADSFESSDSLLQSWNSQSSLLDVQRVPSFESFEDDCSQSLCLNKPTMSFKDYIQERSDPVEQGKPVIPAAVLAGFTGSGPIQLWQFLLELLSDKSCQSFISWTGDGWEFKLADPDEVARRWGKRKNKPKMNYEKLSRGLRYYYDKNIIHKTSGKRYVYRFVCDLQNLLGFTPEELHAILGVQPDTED
The following applies: protein: recombinant; tags: N-terminal GST; dsDNA, one strand shown. In short, it runs like this:
as §1

Assay [14] deals with T9, SPDEF (Homo sapiens, UniProt O95238 1-335).
T9 sequence: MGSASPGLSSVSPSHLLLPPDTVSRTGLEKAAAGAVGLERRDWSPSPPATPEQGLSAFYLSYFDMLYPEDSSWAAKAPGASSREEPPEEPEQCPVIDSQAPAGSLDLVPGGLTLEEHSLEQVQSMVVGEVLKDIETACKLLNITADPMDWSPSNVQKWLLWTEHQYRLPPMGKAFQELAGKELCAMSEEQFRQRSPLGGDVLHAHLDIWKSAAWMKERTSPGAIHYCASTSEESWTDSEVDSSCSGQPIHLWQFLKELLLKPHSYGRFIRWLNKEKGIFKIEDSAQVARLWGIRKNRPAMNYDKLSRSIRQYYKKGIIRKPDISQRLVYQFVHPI
As to conditions: protein: recombinant; tags: N-terminal GST; dsDNA, one strand shown. The essentials: as §1

The target of assay [15] is T10, ETV7 (Homo sapiens, UniProt Q9Y603 1-341).
T10 sequence: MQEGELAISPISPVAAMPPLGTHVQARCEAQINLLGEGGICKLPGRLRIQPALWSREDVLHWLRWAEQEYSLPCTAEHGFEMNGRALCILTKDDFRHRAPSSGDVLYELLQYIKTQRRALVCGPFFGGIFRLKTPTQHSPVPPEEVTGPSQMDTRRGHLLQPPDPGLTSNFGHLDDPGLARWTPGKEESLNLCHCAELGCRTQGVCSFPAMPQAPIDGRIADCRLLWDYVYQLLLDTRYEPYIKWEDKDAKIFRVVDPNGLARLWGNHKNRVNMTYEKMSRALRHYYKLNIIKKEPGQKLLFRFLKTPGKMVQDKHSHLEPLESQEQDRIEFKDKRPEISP
The following applies: protein: recombinant; tags: N-terminal GST; dsDNA, one strand shown. The essentials:
as §1

Assay [16] addresses T11, ELF5 (Homo sapiens, UniProt Q9UKW6-2 1-255).
T11 sequence: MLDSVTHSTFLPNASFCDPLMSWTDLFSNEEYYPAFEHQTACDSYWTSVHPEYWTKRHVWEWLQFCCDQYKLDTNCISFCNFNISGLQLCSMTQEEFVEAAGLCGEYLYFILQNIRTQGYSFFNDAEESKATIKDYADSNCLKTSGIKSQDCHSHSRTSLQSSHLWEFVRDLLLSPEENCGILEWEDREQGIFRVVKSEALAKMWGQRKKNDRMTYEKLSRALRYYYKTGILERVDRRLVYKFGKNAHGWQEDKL
The following applies: protein: recombinant; tags: N-terminal GST; dsDNA, one strand shown. In short, it runs like this:
as §1

In assay [17] the target is T12, ETV3 (Homo sapiens, UniProt P41162-2 1-143).
T12 sequence: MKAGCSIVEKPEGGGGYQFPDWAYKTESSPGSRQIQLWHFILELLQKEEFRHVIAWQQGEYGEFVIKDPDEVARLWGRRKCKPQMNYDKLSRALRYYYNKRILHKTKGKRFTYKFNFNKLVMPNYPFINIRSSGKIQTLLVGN
As to conditions: protein: recombinant; tags: N-terminal GST; dsDNA, one strand shown. In short, it runs like this:
as §1

For assay [18], the target named is ETV6 (Homo sapiens, UniProt P41212 1-452). The following applies: protein: recombinant; tags: N-terminal GST; dsDNA, one strand shown. The essentials: as §1
Sequence of ETV6 (P41212 whole entry): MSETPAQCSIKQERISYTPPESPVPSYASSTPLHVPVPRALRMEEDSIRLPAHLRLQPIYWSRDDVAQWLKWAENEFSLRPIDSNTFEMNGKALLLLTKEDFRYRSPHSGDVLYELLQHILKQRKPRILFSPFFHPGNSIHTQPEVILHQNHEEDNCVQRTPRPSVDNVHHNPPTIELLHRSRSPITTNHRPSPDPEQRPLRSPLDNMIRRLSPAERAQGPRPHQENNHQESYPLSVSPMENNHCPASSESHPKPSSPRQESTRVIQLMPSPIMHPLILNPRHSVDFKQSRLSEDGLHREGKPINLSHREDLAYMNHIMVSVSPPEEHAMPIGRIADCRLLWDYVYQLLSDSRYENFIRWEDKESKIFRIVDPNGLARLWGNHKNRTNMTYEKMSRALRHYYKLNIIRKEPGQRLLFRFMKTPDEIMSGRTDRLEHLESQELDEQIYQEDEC

Sequence of ELF4 (Q99607 whole entry): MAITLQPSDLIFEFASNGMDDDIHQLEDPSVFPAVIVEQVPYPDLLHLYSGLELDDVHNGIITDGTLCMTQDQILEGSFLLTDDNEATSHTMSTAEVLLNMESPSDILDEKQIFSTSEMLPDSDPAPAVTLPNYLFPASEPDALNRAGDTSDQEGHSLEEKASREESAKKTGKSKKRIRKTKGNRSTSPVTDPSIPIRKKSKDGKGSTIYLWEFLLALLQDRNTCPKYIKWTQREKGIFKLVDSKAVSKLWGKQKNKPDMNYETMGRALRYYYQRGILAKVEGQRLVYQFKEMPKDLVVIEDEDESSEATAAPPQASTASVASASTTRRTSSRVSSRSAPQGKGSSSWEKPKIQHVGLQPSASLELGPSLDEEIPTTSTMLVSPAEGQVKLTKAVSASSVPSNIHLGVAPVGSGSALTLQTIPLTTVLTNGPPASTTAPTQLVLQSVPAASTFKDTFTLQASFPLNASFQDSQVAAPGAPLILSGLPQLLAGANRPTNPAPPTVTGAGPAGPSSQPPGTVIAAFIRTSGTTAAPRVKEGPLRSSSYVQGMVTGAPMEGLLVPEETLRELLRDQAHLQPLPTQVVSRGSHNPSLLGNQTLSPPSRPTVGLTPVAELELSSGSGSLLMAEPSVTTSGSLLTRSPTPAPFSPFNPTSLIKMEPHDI
Sequence of CRX (O43186 whole entry): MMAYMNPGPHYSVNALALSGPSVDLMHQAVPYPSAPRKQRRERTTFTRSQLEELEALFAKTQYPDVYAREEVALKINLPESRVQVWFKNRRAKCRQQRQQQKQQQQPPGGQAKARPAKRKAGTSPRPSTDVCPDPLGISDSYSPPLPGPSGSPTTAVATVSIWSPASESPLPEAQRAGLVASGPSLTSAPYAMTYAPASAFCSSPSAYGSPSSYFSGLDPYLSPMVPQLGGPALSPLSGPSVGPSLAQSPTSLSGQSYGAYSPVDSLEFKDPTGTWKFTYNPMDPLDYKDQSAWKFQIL
Sequence of ETV1 (P50549 whole entry): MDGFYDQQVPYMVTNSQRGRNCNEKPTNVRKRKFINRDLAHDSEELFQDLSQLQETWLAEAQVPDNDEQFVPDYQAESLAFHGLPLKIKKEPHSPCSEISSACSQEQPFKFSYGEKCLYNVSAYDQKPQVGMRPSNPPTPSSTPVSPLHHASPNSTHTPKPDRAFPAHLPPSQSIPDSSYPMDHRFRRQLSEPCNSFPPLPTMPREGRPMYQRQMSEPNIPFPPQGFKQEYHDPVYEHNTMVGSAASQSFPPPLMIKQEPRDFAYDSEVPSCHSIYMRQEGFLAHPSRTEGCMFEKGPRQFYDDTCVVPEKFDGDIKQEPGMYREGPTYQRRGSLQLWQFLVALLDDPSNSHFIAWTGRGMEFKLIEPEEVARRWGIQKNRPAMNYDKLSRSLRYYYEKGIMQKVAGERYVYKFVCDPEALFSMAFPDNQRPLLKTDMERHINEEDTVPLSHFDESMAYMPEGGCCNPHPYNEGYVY
Sequence of HSF1 (Q00613 whole entry): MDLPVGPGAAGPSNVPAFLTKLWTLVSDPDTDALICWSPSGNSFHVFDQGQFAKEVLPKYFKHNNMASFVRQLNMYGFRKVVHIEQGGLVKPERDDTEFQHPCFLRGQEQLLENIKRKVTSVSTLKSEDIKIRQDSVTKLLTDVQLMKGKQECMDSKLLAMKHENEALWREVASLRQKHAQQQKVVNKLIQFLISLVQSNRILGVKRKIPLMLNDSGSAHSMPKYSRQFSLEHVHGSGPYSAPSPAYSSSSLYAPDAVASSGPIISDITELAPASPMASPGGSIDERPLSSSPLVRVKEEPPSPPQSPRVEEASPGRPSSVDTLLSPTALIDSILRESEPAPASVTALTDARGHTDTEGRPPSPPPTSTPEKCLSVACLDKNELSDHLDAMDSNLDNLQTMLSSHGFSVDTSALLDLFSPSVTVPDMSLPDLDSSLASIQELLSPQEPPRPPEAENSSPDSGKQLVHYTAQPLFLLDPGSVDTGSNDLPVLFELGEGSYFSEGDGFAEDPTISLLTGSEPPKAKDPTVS
Sequence of ETV5 (P41161 whole entry): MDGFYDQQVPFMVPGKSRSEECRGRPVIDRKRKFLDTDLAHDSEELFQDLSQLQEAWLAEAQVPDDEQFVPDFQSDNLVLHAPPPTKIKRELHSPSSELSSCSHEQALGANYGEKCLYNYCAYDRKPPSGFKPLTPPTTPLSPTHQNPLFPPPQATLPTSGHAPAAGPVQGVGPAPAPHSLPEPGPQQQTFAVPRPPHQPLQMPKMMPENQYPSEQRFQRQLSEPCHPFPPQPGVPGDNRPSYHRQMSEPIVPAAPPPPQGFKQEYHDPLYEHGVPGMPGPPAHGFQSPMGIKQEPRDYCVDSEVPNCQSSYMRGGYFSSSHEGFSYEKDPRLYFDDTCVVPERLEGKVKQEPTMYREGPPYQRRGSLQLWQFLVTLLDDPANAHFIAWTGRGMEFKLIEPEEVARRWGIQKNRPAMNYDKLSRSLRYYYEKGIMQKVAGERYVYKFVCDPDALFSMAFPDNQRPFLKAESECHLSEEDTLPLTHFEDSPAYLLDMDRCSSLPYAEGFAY

In the case of CCGTTT, the binding signal in [1] was 1.48 fold enrichment (6-mer frequency, TF over GST control); in assay [2] it was 1.44 fold enrichment (6-mer frequency, TF over GST control); in assay [3], 1.12 fold enrichment (6-mer frequency, TF over GST control); in [4], 1.44 fold enrichment (6-mer frequency, TF over GST control); in assay [5], 1.36 fold enrichment (6-mer frequency, TF over GST control); in [6], 1.33 fold enrichment (6-mer frequency, TF over GST control). The binding signal is 1.31 fold enrichment (6-mer frequency, TF over GST control) in assay [7]; 1.44 fold enrichment (6-mer frequency, TF over GST control) in assay [8]; 1.06 fold enrichment (6-mer frequency, TF over GST control) in [9]; 1.38 fold enrichment (6-mer frequency, TF over GST control) in assay [10]; 1.33 fold enrichment (6-mer frequency, TF over GST control) in assay [11]; 1.45 fold enrichment (6-mer frequency, TF over GST control) in [12]. The binding signal is 1.4 fold enrichment (6-mer frequency, TF over GST control) in assay [13]; 1.57 fold enrichment (6-mer frequency, TF over GST control) in assay [14]; 1.49 fold enrichment (6-mer frequency, TF over GST control) in [15]; 1.51 fold enrichment (6-mer frequency, TF over GST control) in assay [16]; 1.52 fold enrichment (6-mer frequency, TF over GST control) in [17]; 1.53 fold enrichment (6-mer frequency, TF over GST control) in assay [18].
